Assay results from paper PMC6919601, “Identification of Plasmodium dipeptidyl aminopeptidase allosteric inhibitors by high throughput screening” (PLoS ONE, 2019).
Out of some 110,000 compounds screened, about 230 (0.21%) showed an effect of 50% or more. The full list was thinned out, with strong results kept by preference.

Biological target: DPAP1 (Plasmodium falciparum, UniProt Q8IIJ9)
Test: primary screen, percent inhibition; read by cleavage of a fluorogenic dipeptide substrate; higher = more effect of the substance
Set-up: species or system P. falciparum D10 trophozoite lysates; single well
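Note: 30 min substrate incubation versus DMSO and 10 µM JCP410 controls.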

Sequence of DPAP1 (Q8IIJ9 whole entry, looked up): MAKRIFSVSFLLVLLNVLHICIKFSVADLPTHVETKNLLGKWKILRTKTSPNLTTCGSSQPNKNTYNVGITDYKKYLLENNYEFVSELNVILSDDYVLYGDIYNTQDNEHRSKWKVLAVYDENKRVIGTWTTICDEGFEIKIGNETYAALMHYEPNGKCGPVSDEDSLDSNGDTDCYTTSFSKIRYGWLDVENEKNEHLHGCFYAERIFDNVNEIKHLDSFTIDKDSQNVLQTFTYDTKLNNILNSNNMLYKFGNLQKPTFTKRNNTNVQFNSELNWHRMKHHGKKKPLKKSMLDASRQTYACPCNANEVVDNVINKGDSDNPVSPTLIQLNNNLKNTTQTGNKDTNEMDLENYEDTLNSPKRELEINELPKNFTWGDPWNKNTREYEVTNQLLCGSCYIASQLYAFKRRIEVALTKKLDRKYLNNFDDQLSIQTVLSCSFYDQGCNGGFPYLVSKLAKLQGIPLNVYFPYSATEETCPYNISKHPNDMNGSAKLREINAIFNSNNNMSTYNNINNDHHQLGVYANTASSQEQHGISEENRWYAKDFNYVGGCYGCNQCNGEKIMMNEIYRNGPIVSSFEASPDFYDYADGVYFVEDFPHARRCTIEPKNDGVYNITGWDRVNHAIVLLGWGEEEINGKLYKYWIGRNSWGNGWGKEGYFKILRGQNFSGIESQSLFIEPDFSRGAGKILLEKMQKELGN

SMILES	% Inhibition @ 10 uM [%]
CCOC(=O)/C=C(\C)N1N=C2c3cc(OC)ccc3CCC2C1c1ccccc1 (stereo not drawn)	2
CC(C)n1c(NC2CCCCC2)nc2c1c(=O)[nH]c(=O)n2C	-1.11
COc1ccc(-c2nc(CSc3nnc(C)n4c3cc3oc(C)cc34)c(C)o2)cc1	3.61
Cc1nc2ccc(S(=O)(=O)NC(C(=O)NCCc3ccccc3)C(C)C)cc2s1 (stereo not drawn)	-0.0115
COc1ccc(Br)cc1C1C(C#N)=C(N)Oc2[nH]nc(-c3ccc4c(c3)OCO4)c21 (stereo not drawn)	3.99
CCCCN(C)C(=O)C1c2ccccc2C(=O)N(CCOC)C1c1c[nH]c2ccccc12 (stereo not drawn)	5.62
CCc1ccc(CNC(=O)NCc2noc3ccc(C)cc23)cc1	2.19
Cc1cc(-c2ccco2)c(C#N)c(S)n1	51.7
Cc1ccc(S(=O)(=O)N(CC(=O)NC2CC3CCC2C3)c2ccc(Cl)cc2)cc1 (stereo not drawn)	-0.695
CC1(c2ccccc2)CC(C)(C)N(C(=O)/C=C/c2ccccc2)c2ccccc21 (stereo not drawn)	0.467
COc1ccc(-n2c(=S)[nH]c3sc4c(c3c2=O)CCC4)cc1	84.1
Cn1nc(C(=O)NCc2cccnc2)c2c1-c1ccccc1SC2	36.1
COc1ccccc1-c1nn2c(C3COc4ccccc4O3)nnc2s1 (stereo not drawn)	7.5
CCCCn1c2ccc(C)cc2c2nnc(S)nc21	61
Cn1nc(C(=O)NCc2ccco2)c2c1-c1ccccc1SC2	30.8
CC(C(=O)O)c1cc(C(=O)c2ccccc2)sc1-c1ccccc1 (stereo not drawn)	6.08
CCCNC(=O)c1cc2n(n1)C(C(F)(F)F)CC(c1ccc(Br)cc1)N2 (stereo not drawn)	-0.67
O=C1CC(c2ccccc2)NC(=O)N1 (stereo not drawn)	-2.86
O=C(O)CCS(=O)(=O)Cc1ccccc1F	1.27
CC1=CC2=NC(=O)/C(=C\c3ccc(OCc4ccccc4C)cc3)C(=N)N2O1	3.63
CCn1c(C(=O)NCc2ccccn2)cc2oc3ccccc3c21	-3.96
CN(C1CCCCC1)S(=O)(=O)c1ccc(C(=O)Nc2nc(-c3ccccn3)cs2)cc1	-1.4
Cn1nc(C(=O)NCc2ccc3c(c2)OCO3)c2c1-c1ccccc1SC2	86.5
O=C(CN1CCOCC1)c1c[nH]c2ccccc12	7.5
CCc1ccc(C2CC(=O)N3CN(Cc4ccco4)CSC3=C2C#N)cc1 (stereo not drawn)	33.6
CCn1ccnc1C(O)(c1ccccc1)c1ccc(C)cc1 (stereo not drawn)	4.67
Cc1ccc(CNc2nc3ccccc3c3nc(-c4ccncc4)nn23)cc1	0.981
